Values joined by “and” are separate entries in the source; they are usually repeats but may differ in a detail not shown here. Identical values can stand only once. Results filed as inconclusive are left out. Active and inactive are the calls of the source. Calls come from the whole dose curve.
assay: qHTS assay for small molecule agonists of the p53 signaling pathway (AID 651631); settings: HCT-116 p53RE-bla reporter, beta-lactamase FRET ratio, 16 h; series mostly up to 73.3 µM; activation: at the top concentration; note: nearly all actives have a fitted effect of over 15% in size
Description: U.S. Tox21 Program National Center for Advancing Translational Sciences [NCATS] NIH Chemical Genomics Center [NCGC] U.S. Environmental Protection Agency [EPA] National Institutes of Environmental Health Sciences [NIEHS] National Toxicology Program [NTP] U.S. Food and Drug Administration [FDA] Tox21 Assay Overview: p53, a tumor suppressor protein, is activated following cellular insult, including DNA damage and other cellular stresses. The activation of p53 regulates cell fate by inducing DNA repair, cell cycle arrest, apoptosis, or cellular senescence. The activation of p53, therefore, is a good indicator of DNA damage and other cellular stresses. The CellSensor p53RE-bla HCT-116 cell line (Invitrogen) contains a stably integrated beta-lactamase reporter gene under control of the p53 response elements. The activation of the reporter gene under culture conditions can be detected by fluorescence intensity. This cell line was used to screen the Tox21 compound library in a 1536-well plate format and to identify agonists that activate the p53 signaling pathway.
Tox21 Assay Protocol Summary: The p53RE-bla cells were dispensed at 4,000 cells/5 ul/well in 1536-well black wall/clear bottom plates using a Multidrop dispenser. After the assay plates were incubated at a 37 C/5% CO2 incubator for 5 hours, 23 nL of compounds dissolved in DMSO, positive controls or DMSO only was transferred to the assay plate by a pin tool. The plates were incubated at 37 C for 16 hours. After 1 uL of LiveBLAzerTM B/G FRET substrate was added using a Flying Reagent Dispenser, the plates were incubated at room temperature for 2 hours, and fluorescence intensity was measured by an Envision plate reader.
% is set by controls: 0 for no effect and ±100 for the full control effect; potency is the fitted concentration of half-maximal effect.

| Compound | activation | Potency |
| --- | --- | --- |
| Cn1ccc2cc3c(cc21)CCN3C(=O)Nc1cccnc1 | -1.77% (inactive) | – |
| CO[Si](CCCNCCC[Si](OC)(OC)OC)(OC)OC | -2.9% (inactive) | – |
| O=[N+]([O-])c1ccc(Oc2ccc([N+](=O)[O-])cc2)cc1 | 4.04% [at 95.1 µM] (inactive) | – |
| CCc1cc(S(=O)(=O)O)c2cc(C(C)C)cccc1-2 | 1.71% (inactive) | – |
| OCC(CO)(CO)COCC(CO)(CO)CO | -3.04% (inactive) | – |
| Fc1ccccc1-c1ccccc1 | -3.47% [at 95.1 µM] (inactive) | – |
| CCCCCOC(=O)Nc1nc(=O)n([C@@H]2O[C@H](C)[C@@H](O)[C@H]2O)cc1F | 1.4% (inactive) | – |
| COc1ccc(NC(C)=O)cc1 | -4.3% [at 95.1 µM] (inactive) | – |
| CCCOCC(C)OCC(C)O (stereo not given) | -1.62% [at 95.1 µM] (inactive) | – |
| NC(=O)c1ncn([C@@H]2O[C@H](CO)[C@@H](O)[C@H]2O)c1N | 4.43% (inactive) | – |
| CC(=O)NC(Cc1ccccc1)C(=O)O (stereo not given) | -1.63% (inactive) | – |
| OCc1ccccn1 | 1.09% (inactive) | – |
| CCCCCN(CCCCC)C(=O)C(CCC(=O)O)NC(=O)c1ccc(Cl)c(Cl)c1 (stereo not given) | -4.64% (inactive) | – |
| [O-][N+](=Nc1ccccc1)c1ccccc1 | – | inactive |
| CCCC(C)C(=O)O (stereo not given) | 1.28% (inactive) | – |
| O=C(O)/C=C/c1ccc(Cn2ccnc2)cc1 | -2.95% [at 34.7 µM] (inactive) | – |
| CC(=O)OC(C)(C)C | -2.01% (inactive) | – |
| Cc1cc(C)c(NC(=O)CN(CC(=O)O)CC(=O)O)c(C)c1Br | 2.3% (inactive) | – |
| Nc1nc(F)nc2c1ncn2[C@@H]1O[C@H](CO)[C@@H](O)[C@@H]1O | – | 13.3 µM (active) and 8.41 µM (active) |
| N#CCN(CC#N)CCN(CC#N)CC#N | -2.88% (inactive) | – |

| Compound | activation | Potency |
| --- | --- | --- |
| CCn1cc(C(=O)O)c(=O)c2cc(F)c(N3CCN(C)CC3)cc21 | -2.42% (inactive) | – |
| Oc1cc(O)c2c(c1)O[C@H](c1ccc(O)c(O)c1)[C@H](O)C2 | -2.37% (inactive) | – |
| CCCCN(CCO)CCO | 2.13% (inactive) | – |
| CC(C=O)Cc1ccc(C(C)C)cc1 (stereo not given) | -3.45% (inactive) | – |
| CC12CCC(CC1=O)C2(C)C (stereo not given) | -0.978% (inactive) | – |
| CCCCCCCCCCC1CO1 (stereo not given) | -1.95% (inactive) | – |
| CC(=O)CCc1ccc(O)cc1 | -1.71% (inactive) | – |
| CCC(=O)/C=C/c1ccc(OC)cc1 | 5.97% (inactive) | – |
| OC1OC[C@@H](O)[C@H](O)[C@H]1O (stereo not given in full) | -1.15% (inactive) | – |
| CN(C)N=Nc1ccccc1 | 2.47% (inactive) | – |
| CC1=CC(C)C(C=O)C(C)C1 (stereo not given) | -1.06% (inactive) | – |
| C[N+](C)(C)CC[N+]1(C)Cc2c(Cl)c(Cl)c(Cl)c(Cl)c2C1 | -0.837% (inactive) | – |
| COC(=O)CCCCCCCCC(=O)OC | -0.29% [at 95.1 µM] (inactive) | – |
| COc1cccc(OC)c1 | 7.17% (inactive) | – |
| CN1[C@@H]2CC[C@H]1CC(NC(=O)n1c(=O)[nH]c3ccccc31)C2 (stereo not given in full) | -1.63% (inactive) | – |
| Oc1ccc2c(c1)OC[C@@H](N1CCC(O)(c3ccc(F)cc3)CC1)[C@H]2O | -0.787% (inactive) | – |
| CCC(C(=O)NC(N)=O)c1ccccc1 (stereo not given) | 2.5% (inactive) | – |
| O=C(O)c1ccc[n+]([O-])c1 | -0.95% (inactive) | – |
| C1COCCO1 | -3.71% [at 95.1 µM] (inactive) | – |
| CC(C)c1cccc(O)c1 | 4.61% [at 95.1 µM] (inactive) | – |

Reference: PubChem BioAssay (Tox21)
